Assay results published in PubChem BioAssay (Tox21).
“And” between values parts separate entries of the source, which are not always exact repeats. Equal entries are not always repeated. Inconclusive results are not listed. A call without a number means that no potency is given here. Some structures have more than one record in an assay (separate samples or runs), and their calls can disagree. The source made the active and inactive calls. Unless noted, calls come from the whole dose curve.

Assays:
[1] = Nuclear factor erythroid 2-related factor 2/antioxidant responsive element (Nrf2/ARE) small molecule agonists: qHTS cell viability counter screen in human keratinocytes (AID 1919968; active = well fitted curve in the direction sought with a large enough effect in the repeat runs; an effect the other way counts as inactive or inconclusive; note: nearly all actives have a fitted effect of over 55% in size; note: potency is the fitted concentration of half-maximal effect)
Procedure, shortened: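 Viability counter-screen: KeratinoSens reporter cells, DMSO-delivered compounds, 23 h at 37 C, CellTiter-Fluor fluorescence.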

[2] = Nuclear factor erythroid 2-related factor 2/antioxidant responsive element (Nrf2/ARE) small molecule agonists: luciferase reporter gene qHTS assay in human keratinocytes (AID 1919969); note: nearly all actives have a fitted effect of over 35% in size; note: potency is the fitted concentration of half-maximal effect
[3] = target: Gonadotropin-releasing hormone receptor (Homo sapiens) (UniProt P30968); test: Human gonadotropin-releasing hormone receptor (GnRHR) small molecule agonists, calcium flux assay in GnRHR-HEK293 cells (AID 1920063); note: nearly all actives have a fitted effect of over 35% in size; note: potency is the fitted concentration of half-maximal effect
Procedure, shortened: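 Tox21-format agonist screen using human GnRHR-expressing HEK293 cells and a fluorescent calcium dye; kinetic 3-min fluorescence reading after compound addition, 15-point concentration series run in triplicate.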

[4] = target: KiSS-1 receptor (Homo sapiens) (UniProt Q969F8); test: Human kisspeptin (KISS1R) small molecule agonists, calcium flux assay in KISS1R-HEK293 cells (AID 1920064; active = well fitted curve in the direction sought with a large enough effect in the repeat runs; an effect the other way counts as inactive or inconclusive)
Procedure, shortened: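 Intracellular calcium mobilization in KISS1R-HEK293 cells was recorded by fluorescence (Ex/Em 480/540) for 3 min following compound addition to cells pre-loaded 1 h with calcium dye.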

[5] = G protein-coupled receptor (GPCR) small molecule agonists, calcium flux assay: HEK293 wild type cell line counter screen (AID 1920065)
Procedure, shortened: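 In this agonist-mode screen, ATP is the positive control and DMSO the vehicle. Cells grow 18 h before a 1 h dye incubation at 37 C; signal is taken at Ex/Em 480/540 over 3 min.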

[6] = p53 small molecule agonists, cell-based qHTS assay with human liver microsomes (AID 1963577);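 note: p53 response element beta-lactamase reporter cells with liver microsomes plus NADPH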
Procedure, shortened: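 Steps: plate p53RE-bla cells, incubate 5 h at 37 C; add compound in DMSO; add microsomes (0.5 mg/mL final) and NADPH (0.5 mg/mL final); incubate 16 h at 37 C; add LiveBLAzer, 2 h RT; read fluorescence.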

[7] = p53 small molecule agonists, cell-based qHTS assay with rat liver microsomes (AID 1963578)
Procedure, shortened: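 Metabolic activation is supplied by rat liver microsomes with NADPH (each 0.5 mg/mL final). p53RE-bla cells incubate with compound 16 h at 37 C; reporter activity is measured by LiveBLAzer fluorescence.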

[8] = p53 small molecule agonists, cell-based qHTS assay with human liver microsomes: qHTS cell viability counter screen (AID 1963579); note: nearly all actives have a fitted effect of over 45% in size; note: potency is the fitted concentration of half-maximal effect
Procedure, shortened: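 After the 460/530 nm beta-lactamase read, CellTiter-Glo was added to the same wells and luminescence measured after 30 min at room temperature, giving viability of p53RE-bla cells treated 16 h with compounds plus microsomes and NADPH.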

[9] = p53 small molecule agonists, cell-based qHTS assay with rat liver microsomes: qHTS cell viability counter screen (AID 1963580); note: nearly all actives have a fitted effect of over 45% in size
Procedure, shortened: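 HCT-116 p53RE-bla, 4,000 cells/well, 5 h pre-incubation; cpd + rat liver microsomes 0.5 mg/mL + NADPH 0.5 mg/mL (final); 16 h, 37 C; CellTiter-Glo, 30 min RT; luminescence.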

[10] = p53 small molecule agonists, cell-based qHTS assay: qHTS cell viability counter screen (AID 1963581); note: nearly all actives have a fitted effect of over 45% in size
Procedure, shortened: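 Compounds are pinned onto HCT-116 p53RE-bla cells and left 16 h at 37 C. Following the reporter FRET read, ATP is quantified by CellTiter-Glo luminescence after 30 min at room temperature.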

[11] = p53 small molecule agonists, cell-based qHTS assay (AID 1963582; active = well fitted activation curve with a large enough effect in the signal ratio in the repeat runs, not every such curve was filed as active; the % refers to the signal ratio)
Procedure, shortened: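 Agonist activity was scored from beta-lactamase FRET fluorescence in p53RE-bla cells treated 16 h at 37 C with compounds in DMSO, substrate incubation being 2 h at room temperature.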

[12] = target: D(2) dopamine receptor (Homo sapiens) (UniProt P14416); test: Dopamine D2 receptor (DRD2) small molecule agonists, cell-based qHTS assay (AID 1963594); note: nearly all actives have a fitted effect of over 35% in size
Procedure, shortened: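 cAMP accumulation in DRD2-HEK293 cells measured by HTRF after 1 h detection; compounds added 10 min before NKH477 (200nM […]) forskolin-analogue stimulation, 30 min at room temperature, with Ro20-1724 present at 0.1 mM final.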

[13] = target: D(2) dopamine receptor (Homo sapiens) (UniProt P14416); test: Dopamine D2 receptor (DRD2) small molecule antagonists, cell-based qHTS assay (AID 1963595; active = well fitted inhibition curve with a large enough effect in the signal ratio in the repeat runs, with a control signal flat; the % refers to the signal ratio; note: potency is the fitted concentration of half-maximal effect)
Procedure, shortened: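 Cells were plated and grown for 24 h at 37 °C. Ro20-1724 (0.1 mM final) went in first, then compound for 10 min. NKH477 (200 nM) with quinpirole (12 nM) followed for 30 min at RT, then HTRF detection reagents for 1 h.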

[14] = target: 5-hydroxytryptamine receptor 2A (Homo sapiens) (UniProt P28223); test: 5-hydroxytryptamine receptor 2A (HTR2A) small molecule agonists, cell-based qHTS assay (AID 1963587); note: nearly all actives have a fitted effect of over 30% in size
Procedure, shortened: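 Kinetic calcium-flux fluorescence (2 min, 1 sec intervals) after compound addition in agonist mode. HTR2A-CHO cells were cultured 18 h, then dye-loaded 1 h at 37 C.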

[15] = target: Muscarinic acetylcholine receptor M1 (Homo sapiens) (UniProt P11229); test: Cholinergic receptor muscarinic 1 (CHRM1) small molecule antagonists, cell-based qHTS assay (AID 1963588); note: nearly all actives have a fitted effect of over 40% in size
Procedure, shortened: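 CHRM1-CHO calcium-flux assay, antagonist mode. Cells were seeded 18 h, dye-loaded 1 h at 37 C and given compound for 5 min at RT, then acetylcholine was added at 50nM. FDSS fluorescence was read 3 min; 15 concentrations, three runs.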

[16] = target: Muscarinic acetylcholine receptor M1 (Homo sapiens) (UniProt P11229); test: Cholinergic receptor muscarinic 1 (CHRM1) small molecule agonists, cell-based qHTS assay (AID 1963589); note: nearly all actives have a fitted effect of over 35% in size
Procedure, shortened: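 Stable CHRM1-CHO cells (human receptor) were incubated 18 h, dye-loaded for 1 h at 37 C and exposed to test compounds for agonist activity, with calcium-dependent fluorescence followed kinetically.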

[17] = cAMP Responsive Elements (CRE) small molecule antagonists, cell-based qHTS assay (AID 1963591; active = well fitted inhibition curve with a large enough effect in the signal ratio in the repeat runs, not every such curve was filed as active; the % refers to the signal ratio)
Procedure, shortened: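 qHTS in CRE-bla HEK 293T cells: compound in DMSO, then 0.25 uM NKH477 (final), 3 h at 37 °C/5% CO2; beta-lactamase FRET read-out after 2 h substrate incubation.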

[18] = target: Beta-2 adrenergic receptor (Homo sapiens) (UniProt P07550); test: Adrenergic beta2 receptor (ADRB2) small molecule antagonists, cell-based qHTS assay (AID 1963592); note: series mostly up to about 92 µM; nearly all actives have a fitted effect of over 50% in size
Procedure, shortened: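 Cells (CHO, stable ADRB2 overexpression) incubated 18-20hr at 37C; compounds added from DMSO; agonist mix (1nM isoproterenol, 100uM IBMX, 25uM Ro-20-1724) added; 0.5hr RT; d2-cAMP and anti-cAMP-cryptate added; 1hr RT; 665/615 nm read.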

[19] = target: Beta-2 adrenergic receptor (Homo sapiens) (UniProt P07550); test: Adrenergic beta2 receptor (ADRB2) small molecule agonists, cell-based qHTS assay (AID 1963593);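 note: CHO cells stably overexpressing human ADRB2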
Procedure, shortened: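 CHO cells stably over-expressing ADRB2 were plated overnight at 37C, then dosed with compounds plus a stimulation mix containing 100uM IBMX and 25uM Ro-20-1724 for 0.5hr at room temperature. cAMP was measured by HTRF competition, 1hr.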

[20] = cAMP Responsive Elements (CRE) small molecule agonists, cell-based qHTS assay (AID 1963590)
Procedure, shortened: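 FRET-based beta-lactamase readout (LiveBLAzer B/G, 2 h RT) quantified CRE activation in HEK 293T CRE-bla cells after 3 h treatment with DMSO-dissolved compounds.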

Sequence of D(2) dopamine receptor (Homo sapiens) (P14416 whole entry, looked up): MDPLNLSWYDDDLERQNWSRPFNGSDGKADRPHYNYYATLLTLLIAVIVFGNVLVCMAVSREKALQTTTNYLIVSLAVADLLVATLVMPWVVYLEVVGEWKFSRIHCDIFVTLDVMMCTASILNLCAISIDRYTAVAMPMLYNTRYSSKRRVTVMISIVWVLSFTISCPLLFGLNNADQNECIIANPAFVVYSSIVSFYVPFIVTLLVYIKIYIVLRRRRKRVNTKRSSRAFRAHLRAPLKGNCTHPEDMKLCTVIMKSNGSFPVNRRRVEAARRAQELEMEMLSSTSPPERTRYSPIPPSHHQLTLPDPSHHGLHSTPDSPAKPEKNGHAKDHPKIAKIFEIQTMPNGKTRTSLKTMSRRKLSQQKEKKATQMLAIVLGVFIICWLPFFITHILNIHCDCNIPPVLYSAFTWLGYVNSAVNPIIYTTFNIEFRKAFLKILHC
Sequence of 5-hydroxytryptamine receptor 2A (Homo sapiens) (P28223 whole entry, looked up): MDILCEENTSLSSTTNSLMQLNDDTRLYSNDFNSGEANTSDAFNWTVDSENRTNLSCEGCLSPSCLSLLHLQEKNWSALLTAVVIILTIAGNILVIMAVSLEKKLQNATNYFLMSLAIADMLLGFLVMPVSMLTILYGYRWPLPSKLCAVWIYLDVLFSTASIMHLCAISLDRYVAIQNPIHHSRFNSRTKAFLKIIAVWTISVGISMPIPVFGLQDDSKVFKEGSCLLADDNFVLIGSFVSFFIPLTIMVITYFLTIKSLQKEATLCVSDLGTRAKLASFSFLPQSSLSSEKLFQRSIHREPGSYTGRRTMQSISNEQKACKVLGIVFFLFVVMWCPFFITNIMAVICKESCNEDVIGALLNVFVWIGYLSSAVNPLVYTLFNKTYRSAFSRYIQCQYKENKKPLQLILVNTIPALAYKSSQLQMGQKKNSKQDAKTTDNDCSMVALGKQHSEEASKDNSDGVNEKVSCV
Sequence of Muscarinic acetylcholine receptor M1 (Homo sapiens) (P11229 whole entry, looked up): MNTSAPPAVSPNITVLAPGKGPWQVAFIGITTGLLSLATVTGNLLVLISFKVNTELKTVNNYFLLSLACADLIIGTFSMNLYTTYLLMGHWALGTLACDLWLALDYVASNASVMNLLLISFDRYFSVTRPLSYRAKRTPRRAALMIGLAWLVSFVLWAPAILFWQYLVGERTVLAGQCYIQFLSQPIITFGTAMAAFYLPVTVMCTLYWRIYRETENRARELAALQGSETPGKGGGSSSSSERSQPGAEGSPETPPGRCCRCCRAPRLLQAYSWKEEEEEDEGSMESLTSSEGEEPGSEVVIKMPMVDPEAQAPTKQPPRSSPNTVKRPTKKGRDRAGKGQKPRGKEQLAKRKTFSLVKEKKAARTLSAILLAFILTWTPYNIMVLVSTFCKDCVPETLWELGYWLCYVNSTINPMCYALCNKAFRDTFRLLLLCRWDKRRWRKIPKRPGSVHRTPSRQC
Sequence of Beta-2 adrenergic receptor (Homo sapiens) (P07550 whole entry, looked up): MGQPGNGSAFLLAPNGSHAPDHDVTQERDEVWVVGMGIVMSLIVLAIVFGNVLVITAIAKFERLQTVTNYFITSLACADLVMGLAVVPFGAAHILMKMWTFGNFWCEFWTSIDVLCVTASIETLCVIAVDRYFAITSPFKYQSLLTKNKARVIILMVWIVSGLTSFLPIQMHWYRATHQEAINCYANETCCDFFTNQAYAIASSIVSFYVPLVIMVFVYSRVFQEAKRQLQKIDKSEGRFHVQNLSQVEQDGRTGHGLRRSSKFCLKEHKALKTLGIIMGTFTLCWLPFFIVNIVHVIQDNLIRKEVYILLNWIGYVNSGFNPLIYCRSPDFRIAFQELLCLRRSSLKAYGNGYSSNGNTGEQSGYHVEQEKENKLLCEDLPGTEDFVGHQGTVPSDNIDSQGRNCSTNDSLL
Sequence of KiSS-1 receptor (Homo sapiens) (Q969F8 whole entry, looked up): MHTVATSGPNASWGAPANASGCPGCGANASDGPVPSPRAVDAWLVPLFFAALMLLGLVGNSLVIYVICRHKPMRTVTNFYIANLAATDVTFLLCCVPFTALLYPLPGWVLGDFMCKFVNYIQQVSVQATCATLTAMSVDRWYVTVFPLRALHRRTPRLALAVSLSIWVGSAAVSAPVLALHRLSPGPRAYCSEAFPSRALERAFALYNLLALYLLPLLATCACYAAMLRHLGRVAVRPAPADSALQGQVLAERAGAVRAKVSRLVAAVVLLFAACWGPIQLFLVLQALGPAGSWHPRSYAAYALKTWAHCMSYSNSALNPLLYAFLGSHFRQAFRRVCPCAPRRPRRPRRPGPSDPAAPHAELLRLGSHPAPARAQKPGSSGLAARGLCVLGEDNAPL
Sequence of Gonadotropin-releasing hormone receptor (Homo sapiens) (P30968 whole entry, looked up): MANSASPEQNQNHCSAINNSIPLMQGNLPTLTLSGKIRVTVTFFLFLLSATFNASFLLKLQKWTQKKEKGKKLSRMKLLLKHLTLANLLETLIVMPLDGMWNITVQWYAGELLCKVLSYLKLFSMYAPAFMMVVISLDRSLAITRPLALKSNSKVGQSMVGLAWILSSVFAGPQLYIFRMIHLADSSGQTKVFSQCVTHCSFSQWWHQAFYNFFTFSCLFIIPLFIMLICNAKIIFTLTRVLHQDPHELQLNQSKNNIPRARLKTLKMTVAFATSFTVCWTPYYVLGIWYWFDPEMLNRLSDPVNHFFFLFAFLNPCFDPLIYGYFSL

SMILES	Potency [1]	Potency [2]	Potency [3]	Potency [4]	Potency [5]	Potency [6]	Potency [7]	Potency [8]	Potency [9]	Potency [10]	Potency [11]	Potency [12]	Potency [13]	Potency [14]	Potency [15]	Potency [16]	Potency [17]	Potency [18]	Potency [19]	Potency [20]
CNC[C@H](O)c1ccc(O)c(O)c1	inactive	inactive	110 nM (active) and 233 nM (active)	inactive	inactive	inactive	inactive	inactive	inactive	inactive	inactive	inactive	13 µM (active)	–	–	–	–	–	–	–
Nc1ccc2c(c1)C(=O)c1ccccc1C2=O	inactive	756 nM (active) and 243 nM (active)	inactive	inactive	inactive	inactive	inactive	inactive and 4.08 µM (active)	inactive	inactive	–	–	–	inactive	inactive	inactive	inactive	inactive	–	–
CCCCCCCCCCC=CC1CC(=O)OC1=O (stereo unspecified)	inactive	inactive	inactive	inactive	inactive	inactive	inactive	inactive	inactive	inactive	–	inactive	inactive	inactive	inactive	inactive	inactive	inactive	–	–
C=CC[N+](C)(C)CC=C	inactive	inactive	inactive	inactive	inactive	inactive	inactive	inactive	inactive	inactive	–	inactive	inactive	inactive	inactive	inactive	inactive	inactive	inactive	–
C[N+](C)(C)CCCCCC[N+](C)(C)C	inactive	inactive	inactive	inactive	inactive	inactive	inactive	inactive	inactive	inactive	–	inactive	inactive	inactive	inactive	inactive	inactive	inactive	inactive	inactive
C1COCCN1	inactive	inactive	inactive	inactive	inactive	inactive	inactive	inactive	inactive	inactive	–	inactive	inactive	inactive	inactive	inactive	inactive	inactive	inactive	inactive
COc1ccc(Cl)cc1C(=O)NCCc1ccc(S(=O)(=O)NC(=O)NC2CCCCC2)cc1	inactive	inactive	inactive	inactive	inactive	inactive	inactive	inactive	inactive	inactive	inactive	inactive	inactive	–	–	–	–	inactive	–	–
CCOC(=O)c1ccc(O)cc1	inactive	inactive	inactive	inactive	inactive	inactive	inactive	inactive	inactive	inactive	–	inactive	inactive	inactive	inactive	inactive	–	–	–	inactive
CC(=O)CCc1ccccc1	inactive	inactive	inactive	inactive	inactive	inactive	inactive	inactive	inactive	inactive	–	inactive	inactive	inactive	inactive	inactive	inactive	inactive	inactive	–
Cc1ccc(S(=O)(=O)Oc2ccc(N=Nc3ccc(-c4ccc(N=Nc5c(O)ccc6cc(S(=O)(=O)O)cc(S(=O)(=O)O)c56)c(C)c4)cc3C)cc2)cc1	24.4 µM (active) and 17.8 µM (active)	inactive	inactive	inactive	inactive	inactive	inactive	inactive	inactive	inactive	–	inactive	inactive	inactive	inactive	inactive	–	inactive	–	inactive
CCCCCCOCCO	inactive	inactive	inactive	inactive	inactive	inactive	inactive	inactive	inactive	inactive	–	inactive	inactive	inactive	inactive	inactive	inactive	–	inactive	inactive
CC(=O)O[C@]1(C(C)=O)CC[C@H]2[C@@H]3C=C(Cl)C4=CC(=O)CC[C@]4(C)[C@H]3CC[C@@]21C	inactive	68.5 µM (active) and inactive	inactive	inactive	inactive	inactive	inactive	inactive	inactive	inactive	inactive	inactive	inactive	–	–	–	–	inactive	inactive	–
CSc1ccc(Cl)cc1	inactive	inactive	inactive	inactive	inactive	inactive	inactive	inactive	inactive	inactive	–	inactive	inactive	inactive	inactive	inactive	inactive	inactive	inactive	inactive
CC(O)CN(CCN(CC(C)O)CC(C)O)CC(C)O (stereo unspecified)	inactive	inactive	inactive	inactive	inactive	inactive	inactive	inactive	inactive	inactive	–	inactive	inactive	inactive	inactive	inactive	inactive	inactive	inactive	–
Cc1c(N(C)CS(=O)(=O)O)c(=O)n(-c2ccccc2)n1C	inactive	inactive	inactive	inactive	inactive	inactive	inactive	inactive	inactive	inactive	inactive	inactive	inactive	–	–	–	inactive	inactive	–	–
CC(=O)OCc1ccc2c(c1)OCO2	inactive	inactive	inactive	inactive	inactive	inactive	inactive	inactive	inactive	inactive	–	inactive	inactive	inactive	inactive	inactive	inactive	inactive	inactive	–
O=C=Nc1ccc(Cc2ccc(N=C=O)cc2)cc1	inactive	inactive	inactive	inactive	inactive	inactive	inactive	inactive	inactive	inactive	–	inactive	inactive	inactive	inactive	inactive	inactive	inactive	–	inactive
CC(C)CC(=O)CC(C)C	inactive	inactive	inactive	inactive	inactive	inactive	inactive	inactive	inactive	inactive	–	inactive	inactive	inactive	inactive	inactive	inactive	inactive	–	inactive
CCOc1ccc(NC(=O)CC(C)O)cc1 (stereo unspecified)	inactive	inactive	inactive	inactive	inactive	inactive	inactive	inactive	inactive	inactive	–	inactive	inactive	inactive	inactive	inactive	inactive	inactive	inactive	–
CCC(C)OC(=O)c1ccc(O)cc1 (stereo unspecified)	inactive	inactive	inactive	inactive	inactive	inactive	inactive	inactive	inactive	inactive	–	inactive	inactive	inactive	inactive	inactive	inactive	inactive	–	inactive
O=C(OCC1CCC2OC2C1)C1CCC2OC2C1 (stereo unspecified)	inactive	inactive	inactive	inactive	inactive	inactive	inactive	inactive	inactive	inactive	–	inactive	inactive	inactive	inactive	inactive	inactive	inactive	–	inactive
CC(C)(C)NC(=O)[C@H]1CC[C@H]2[C@@H]3CC[C@H]4NC(=O)C=C[C@]4(C)[C@H]3CC[C@]12C	inactive	inactive	inactive	inactive	inactive	inactive	inactive	inactive	inactive	inactive	inactive	inactive	inactive	–	–	–	–	inactive	–	–
O=C(c1cc(O)c(O)c(O)c1)c1ccc(O)c(O)c1O	inactive	inactive	inactive	inactive	inactive	inactive	inactive	inactive	inactive	inactive	–	inactive	inactive	inactive	inactive	inactive	inactive	–	–	inactive
C=C[Si](OCCOC)(OCCOC)OCCOC	inactive	inactive	inactive	inactive	inactive	inactive	inactive	inactive	inactive	inactive	–	inactive	inactive	inactive	inactive	inactive	inactive	inactive	inactive	–
CCCCCCCCCCO	inactive	inactive	inactive	inactive	inactive	inactive	inactive	inactive	inactive	inactive	–	inactive	inactive	inactive	inactive	inactive	inactive	inactive	inactive	inactive
Cc1cccc(C(=O)O)c1	inactive	inactive	inactive	inactive	inactive	inactive	inactive	inactive	inactive	inactive	–	inactive	inactive	inactive	inactive	inactive	inactive	inactive	inactive	inactive
Nc1c2c(nc3ccccc13)CCCC2	54.5 µM (active) and inactive	48.6 µM (active) and inactive	inactive	inactive	inactive	inactive	inactive	inactive	inactive	inactive	inactive	inactive	inactive	–	–	–	inactive	inactive	inactive	–
CC(=O)CCC=C(C)C	inactive	inactive	inactive	inactive	inactive	inactive	inactive	inactive	inactive	inactive	–	inactive	inactive	inactive	inactive	inactive	inactive	inactive	inactive	inactive
CCC1(c2ccccc2)C(=O)NCNC1=O	inactive	inactive	inactive	inactive	inactive	inactive	inactive	inactive	inactive	inactive	inactive	inactive	inactive	–	–	–	inactive	inactive	–	–
